Compound activity as filed in PubChem BioAssay.
ERa coact inh – ER-alpha (human) coactivator binding inhibition; P03372; TR-FRET ER-alpha LBD / SRC-1 peptide, estradiol-bound; inhibition, % at 25.6 µM; 86,000 compounds, 1.7% hits; in the data active means inhibition above about 50%;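 further: 0% = receptor plus peptide control and 100% = peptide only without receptor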
ERb coact inh – blocks coactivator binding to human estrogen receptor beta; Q92731; TR-FRET ER-beta LBD / SRC1-Cy5 peptide binding; receptor agonist-loaded with 1 µM estradiol; inhibition, % at 25.6 µM; 86,000 compounds, 1.3% hits;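 active means compounds whose percent inhibition of the receptor-coactivator binding signal exceeds about 50% in the single-dose screen, limit read from the data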;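 further: 0% = receptor plus peptide wells without compound and 100% = peptide-only wells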
CD11b adhes enh – CD11b/CD18-fibrinogen binding enhancement. P05107+P11215. K562 CD11b/CD18 adhesion to fibrinogen, ATPlite luminescence. activation, % at 10 µM. 93,000 compounds, 0.07% hits;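 active means 10 µM primary screen giving 50% or more activity, confirmed by 40% or more on retest at that dose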
Target sequence (P05107 whole entry, looked up, other chains not shown): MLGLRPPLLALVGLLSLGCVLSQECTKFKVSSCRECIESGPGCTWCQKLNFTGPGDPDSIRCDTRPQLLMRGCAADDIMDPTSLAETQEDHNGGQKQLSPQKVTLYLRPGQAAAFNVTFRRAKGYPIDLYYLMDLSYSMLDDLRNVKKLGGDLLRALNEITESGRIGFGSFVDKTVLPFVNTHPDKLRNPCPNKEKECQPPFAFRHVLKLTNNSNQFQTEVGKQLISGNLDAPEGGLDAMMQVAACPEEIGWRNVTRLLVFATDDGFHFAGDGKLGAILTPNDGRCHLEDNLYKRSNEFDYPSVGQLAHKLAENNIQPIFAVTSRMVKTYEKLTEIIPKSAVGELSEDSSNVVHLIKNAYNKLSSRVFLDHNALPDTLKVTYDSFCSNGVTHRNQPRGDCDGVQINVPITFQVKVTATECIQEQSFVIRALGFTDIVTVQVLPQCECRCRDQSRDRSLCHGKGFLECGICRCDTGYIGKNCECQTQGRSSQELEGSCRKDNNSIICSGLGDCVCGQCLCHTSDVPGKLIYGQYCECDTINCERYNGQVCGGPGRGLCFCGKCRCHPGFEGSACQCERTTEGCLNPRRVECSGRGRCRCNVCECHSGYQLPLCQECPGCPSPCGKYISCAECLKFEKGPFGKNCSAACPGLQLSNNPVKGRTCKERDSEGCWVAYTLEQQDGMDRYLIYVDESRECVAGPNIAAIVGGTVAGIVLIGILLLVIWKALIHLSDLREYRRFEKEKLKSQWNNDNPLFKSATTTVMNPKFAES
ERa coact pot – ER-alpha (human) coactivator binding potentiation; coactivator binding (% of control), % at 25.6 µM; P03372; AID 639; TR-FRET ERalpha-LBD/SRC-Cy5 coactivator binding, 2 h; 100 = basal binding, no effect; 86,000 compounds, 1.3% hits; in the data active means activity above about 200%;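 further: binding measured in presence of low estradiol as agonist stimulus; 0% = peptide alone without receptor and 100% = receptor with peptide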
Mac1 fbg inh – inhibitors of human CD11b/CD18 binding to fibrinogen | P05107+P11215 | K562 CD11b/CD18 adhesion to fibrinogen, ATPlite luminescence; Mn2+ added to activate the integrin | inhibition, % at 10 µM | 93,000 compounds, 0.54% hits;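 active means primary inhibition of 50% or more at 10 µM, then 40% or more on retest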
An asterisk follows results filed as active; . = not tested or not shown; [ ] = remark or other dose. Most compounds without a hit are left out; they make up all but 3.1% or so of the library.

SMILES	ERa coact inh	ERb coact inh	CD11b adhes enh	ERa coact pot	Mac1 fbg inh
CCN1CCc2nc(NC(=O)CC(c3ccccc3)c3ccccc3)sc2C1	37.5	11.1	.	281.6*[fluorescence artefact?]	.
O=C(O)CCC(=O)N1CCN(c2ccc(C(=O)c3ccc(F)cc3)cc2)CC1	12.9	-6.6	0.3	249.3*	3.0
O=C(NCCc1ccc(Cl)cc1)C1CCC(=O)N1Cc1ccc(F)cc1 (centres undefined)	-2.6	-3.4	1.2	123.6	2.0
Cc1nc(-n2ncc(C#N)c2N)c2c3c(sc2n1)CCC3	66.8*[fluorescence artefact?]	54.7*[fluorescence artefact?]	-1.8	208.2*[fluorescence artefact?]	14.5
COc1ccccc1-c1cc(C(=O)NC(C)c2ccccc2)no1 (centres undefined)	-8.8	-22.6	-1.7	276.4*[fluorescence artefact?]	17.9
COc1cccc(/C=N/n2c(SC)nnc2-c2ccccc2)c1O	16.0	68.0*[fluorescence artefact?]	-2.9	89.5	18.3
COc1ccc(-c2nnc(SCC(=O)/C(C#N)=C(\C)N)o2)cc1	56.0*	74.9*	-1.7	63.4	-0.5
O=C(/C=C/c1ccccc1[N+](=O)[O-])Nc1cccnc1	.	.	-1.8	.	3.5
CCOC(=O)N1CCN(S(=O)(=O)c2ccc(C(=O)Nc3nc4ccc(F)cc4s3)cc2)CC1	-4.9	4.9	-2.1	377.0*	-3.3
O=C(OC1CCCCC1)c1ccc(NC(=O)C2CCCCC2)cc1	-6.2	-1.8	-1.3	109.8	12.1
O=C(NCCc1ccccn1)C(F)(F)C(F)(F)C(F)(F)C(F)(F)C(F)(F)C(F)(F)C(F)(F)C(F)F	.	.	5.1	.	17.2
COc1cccc(OC)c1C(=O)N1CCN(c2ccccn2)CC1	-30.2	51.7*[fluorescence artefact?]	1.5	117.2	7.4
Cc1ccsc1/C=N\NC(=O)Cn1nnc2ccccc21	.	.	-0.9	.	-11.8
c1ccc(CNc2nc3ccccc3n3cnnc23)nc1	-11.8	-9.8	-2.1	113.6	4.8
CC(C)c1ccc(-c2nnn(Cc3nc4ccccc4s3)n2)cc1	-4.0	-4.7	7.6	109.1	22.6
CC1SC(C)C(=O)N(CC(=O)NCc2ccc(F)cc2)C1=O (centres undefined)	.	.	13.9	.	-15.3
O=C(COC(=O)c1cn(-c2ccccc2)nc1-c1cccs1)NC1CC1	6.9	10.2	-1.3	202.1*	-9.3
CCC(C)NC(=O)C1CCCN(C(=O)Nc2ccc(F)cc2)C1 (centres undefined)	-9.4	-12.5	4.6	294.6*	-13.1
O=C(Nc1nc2c(s1)CN(Cc1ccccc1)CC2)c1cccc(S(=O)(=O)N2CCc3ccccc32)c1	-6.1	-3.9	.	499.9*[fluorescence artefact?]	.
CCOc1ccc(C(=O)Nc2ccc(Cl)cn2)cc1Cl	5.7	2.8	.	107.0	.
CC1Cc2ccccc2N1C(=O)CSc1nnnn1C1CCCC1 (centres undefined)	-3.6	4.0	.	108.7	.
Cc1nn(-c2ccccc2)c(C)c1C(=O)OCC(=O)c1c(N)n(CC(C)C)c(=O)n(C)c1=O	-1.2	2.4	-6.8	101.7	64.9*
Cc1cccc(C(OC(=O)c2ccco2)C(=O)NCc2ccccc2)n1 (centres undefined)	68.0*[fluorescence artefact?]	73.9*[fluorescence artefact?]	.	52.8	.
CCOc1ccc(-n2c(-c3ccc(OC)cc3)c[n+]3c2CCCCC3)cc1	.	.	-6.6	.	99.8*
O=C(CSc1ncn[nH]1)Nc1ccccc1Sc1ccc(Cl)cc1	-6.7	-16.7	.	95.0	.
SMILES	ERa coact inh	ERb coact inh	CD11b adhes enh	ERa coact pot	Mac1 fbg inh
CCN(CC(=O)NC1CCCC1)S(=O)(=O)c1ccc(C)cc1	94.9*[fluorescence artefact?]	1.3	0.5	119.5	-13.6
CCOc1ccc(C(=O)Nc2ccc(NC(=O)c3ccco3)c(Cl)c2)cc1Cl	12.4	48.4	10.3	714.6*[fluorescence artefact?]	-0.1
CSc1ccc(C2C(C#N)=C(N)Oc3c2ccc(=O)c2c(C)oc(C)c32)cc1 (centres undefined)	78.2*	58.0*	50.8	64.1	-9.8
CCC(OC(=O)c1cccs1)C(=O)NCc1ccco1 (centres undefined)	-0.1	-3.3	.	101.5	.
Oc1c(C(Nc2ccccn2)c2ccccn2)ccc2cccnc12 (centres undefined)	-1.4	17.0	-2.5	95.0	-4.9
COc1ccc(NC(=O)C2CCCCN2CC(=O)OCc2ccccc2)cc1OC (centres undefined)	-0.8	-2.8	-6.1	106.5	-15.4
O=S(=O)(/N=C(/Sc1ccccc1)c1ccccc1)c1ccccc1	77.0*	54.2*[fluorescence artefact?]	7.3	63.9	4.1
COC(=O)c1ccc2c(c1)C(C)(C)C(/C=C/c1ccc(O)cc1)=[N+]2C	.	.	-4.4	.	19.8
CN(CCOc1ccc(Cl)cc1)c1ccc(S(=O)(=O)N2CCCCC2)cn1	17.1	14.9	-1.6	235.7*[fluorescence artefact?]	9.8
Cc1ccc(C(=O)ONc2ccc(N=NC(=O)c3ccccc3O)cc2)cc1	72.3*	52.1*	45.3	130.7	22.4
